The results in this text go back to PubChem BioAssay AID2662 (National Center for Advancing Translational Sciences (NCATS), 2010).

The campaign covered roughly 290,000 compounds. About 110 (0.038%) were called active. Where a call stands in place of a potency, no number is given. Inconclusive results (about 3%) are left out. This is one part of a sample in which actives are shown more often than they occur. The call rests on the fitted dose curve; in most records, active means well fitted inhibition curve with a large enough effect in the polarisation, with a control signal flat (not every such curve was filed as active); inconclusive means small, poorly fitted or top-dose-only effect, or effect the other way, or a change in a side signal; inactive means no such curve, though single readings can be large or run the other way; the % refers to the polarisation.
Potency means the concentration at half of the fitted maximal effect.

In the assay the target is Histone-lysine N-methyltransferase 2A (Homo sapiens) (UniProt Q03164). As to the kind of experiment: qHTS Fluorescence Polarization Assay for Inhibitors of MLL CXXC domain - DNA interaction. Conditions: MLL-CXXC / FITC-HOXA9 DNA fluorescence polarization; series mostly up to 115 µM. The text has this: NIH Chemical Genomics Center [NCGC] NIH Molecular Libraries Probe Production centers Network [MLPCN] MLPCN Grant: DA027717-01A1 Assay Submitter (PI): John Bushweller NCGC Assay Overview: The MLL (Mixed Lineage Luekemia) gene is involved in chromosomal translocation that results in either acute lymphoid leukemia (ALL) or acute myeloid leukemia (AML). Chromasomal translocation of MLL gene is responsible for the fusion of N-terminal MLL to more than 60 different partner genes in frame. Many of the MLL partner genes contain transcription activation domains or function as transcriptional activators. Despite the heterogeneity of fusion partners, the N-terminus of MLL fusion proteins always consists of the N-terminal menin binding motif and the CXXC domain. The MLL-CXXC domain specifically recognizes unmethylated CpG sequences of the HOX-A gene. Disruption of the MLL-CXXC and HOX-A gene interaction leads to down regulation of HOX-A gene expression and may potentially reverse leukemogenesis. We have miniaturized and optimized an in-vitro assay to screen for inhibitors of the MLL-CXXC domain and HOX-A DNA interaction, which could have utility in MLL fusion leukemias.
Histone-lysine N-methyltransferase 2A (Homo sapiens), sequence (Q03164 whole entry, looked up, the tested form may be a part): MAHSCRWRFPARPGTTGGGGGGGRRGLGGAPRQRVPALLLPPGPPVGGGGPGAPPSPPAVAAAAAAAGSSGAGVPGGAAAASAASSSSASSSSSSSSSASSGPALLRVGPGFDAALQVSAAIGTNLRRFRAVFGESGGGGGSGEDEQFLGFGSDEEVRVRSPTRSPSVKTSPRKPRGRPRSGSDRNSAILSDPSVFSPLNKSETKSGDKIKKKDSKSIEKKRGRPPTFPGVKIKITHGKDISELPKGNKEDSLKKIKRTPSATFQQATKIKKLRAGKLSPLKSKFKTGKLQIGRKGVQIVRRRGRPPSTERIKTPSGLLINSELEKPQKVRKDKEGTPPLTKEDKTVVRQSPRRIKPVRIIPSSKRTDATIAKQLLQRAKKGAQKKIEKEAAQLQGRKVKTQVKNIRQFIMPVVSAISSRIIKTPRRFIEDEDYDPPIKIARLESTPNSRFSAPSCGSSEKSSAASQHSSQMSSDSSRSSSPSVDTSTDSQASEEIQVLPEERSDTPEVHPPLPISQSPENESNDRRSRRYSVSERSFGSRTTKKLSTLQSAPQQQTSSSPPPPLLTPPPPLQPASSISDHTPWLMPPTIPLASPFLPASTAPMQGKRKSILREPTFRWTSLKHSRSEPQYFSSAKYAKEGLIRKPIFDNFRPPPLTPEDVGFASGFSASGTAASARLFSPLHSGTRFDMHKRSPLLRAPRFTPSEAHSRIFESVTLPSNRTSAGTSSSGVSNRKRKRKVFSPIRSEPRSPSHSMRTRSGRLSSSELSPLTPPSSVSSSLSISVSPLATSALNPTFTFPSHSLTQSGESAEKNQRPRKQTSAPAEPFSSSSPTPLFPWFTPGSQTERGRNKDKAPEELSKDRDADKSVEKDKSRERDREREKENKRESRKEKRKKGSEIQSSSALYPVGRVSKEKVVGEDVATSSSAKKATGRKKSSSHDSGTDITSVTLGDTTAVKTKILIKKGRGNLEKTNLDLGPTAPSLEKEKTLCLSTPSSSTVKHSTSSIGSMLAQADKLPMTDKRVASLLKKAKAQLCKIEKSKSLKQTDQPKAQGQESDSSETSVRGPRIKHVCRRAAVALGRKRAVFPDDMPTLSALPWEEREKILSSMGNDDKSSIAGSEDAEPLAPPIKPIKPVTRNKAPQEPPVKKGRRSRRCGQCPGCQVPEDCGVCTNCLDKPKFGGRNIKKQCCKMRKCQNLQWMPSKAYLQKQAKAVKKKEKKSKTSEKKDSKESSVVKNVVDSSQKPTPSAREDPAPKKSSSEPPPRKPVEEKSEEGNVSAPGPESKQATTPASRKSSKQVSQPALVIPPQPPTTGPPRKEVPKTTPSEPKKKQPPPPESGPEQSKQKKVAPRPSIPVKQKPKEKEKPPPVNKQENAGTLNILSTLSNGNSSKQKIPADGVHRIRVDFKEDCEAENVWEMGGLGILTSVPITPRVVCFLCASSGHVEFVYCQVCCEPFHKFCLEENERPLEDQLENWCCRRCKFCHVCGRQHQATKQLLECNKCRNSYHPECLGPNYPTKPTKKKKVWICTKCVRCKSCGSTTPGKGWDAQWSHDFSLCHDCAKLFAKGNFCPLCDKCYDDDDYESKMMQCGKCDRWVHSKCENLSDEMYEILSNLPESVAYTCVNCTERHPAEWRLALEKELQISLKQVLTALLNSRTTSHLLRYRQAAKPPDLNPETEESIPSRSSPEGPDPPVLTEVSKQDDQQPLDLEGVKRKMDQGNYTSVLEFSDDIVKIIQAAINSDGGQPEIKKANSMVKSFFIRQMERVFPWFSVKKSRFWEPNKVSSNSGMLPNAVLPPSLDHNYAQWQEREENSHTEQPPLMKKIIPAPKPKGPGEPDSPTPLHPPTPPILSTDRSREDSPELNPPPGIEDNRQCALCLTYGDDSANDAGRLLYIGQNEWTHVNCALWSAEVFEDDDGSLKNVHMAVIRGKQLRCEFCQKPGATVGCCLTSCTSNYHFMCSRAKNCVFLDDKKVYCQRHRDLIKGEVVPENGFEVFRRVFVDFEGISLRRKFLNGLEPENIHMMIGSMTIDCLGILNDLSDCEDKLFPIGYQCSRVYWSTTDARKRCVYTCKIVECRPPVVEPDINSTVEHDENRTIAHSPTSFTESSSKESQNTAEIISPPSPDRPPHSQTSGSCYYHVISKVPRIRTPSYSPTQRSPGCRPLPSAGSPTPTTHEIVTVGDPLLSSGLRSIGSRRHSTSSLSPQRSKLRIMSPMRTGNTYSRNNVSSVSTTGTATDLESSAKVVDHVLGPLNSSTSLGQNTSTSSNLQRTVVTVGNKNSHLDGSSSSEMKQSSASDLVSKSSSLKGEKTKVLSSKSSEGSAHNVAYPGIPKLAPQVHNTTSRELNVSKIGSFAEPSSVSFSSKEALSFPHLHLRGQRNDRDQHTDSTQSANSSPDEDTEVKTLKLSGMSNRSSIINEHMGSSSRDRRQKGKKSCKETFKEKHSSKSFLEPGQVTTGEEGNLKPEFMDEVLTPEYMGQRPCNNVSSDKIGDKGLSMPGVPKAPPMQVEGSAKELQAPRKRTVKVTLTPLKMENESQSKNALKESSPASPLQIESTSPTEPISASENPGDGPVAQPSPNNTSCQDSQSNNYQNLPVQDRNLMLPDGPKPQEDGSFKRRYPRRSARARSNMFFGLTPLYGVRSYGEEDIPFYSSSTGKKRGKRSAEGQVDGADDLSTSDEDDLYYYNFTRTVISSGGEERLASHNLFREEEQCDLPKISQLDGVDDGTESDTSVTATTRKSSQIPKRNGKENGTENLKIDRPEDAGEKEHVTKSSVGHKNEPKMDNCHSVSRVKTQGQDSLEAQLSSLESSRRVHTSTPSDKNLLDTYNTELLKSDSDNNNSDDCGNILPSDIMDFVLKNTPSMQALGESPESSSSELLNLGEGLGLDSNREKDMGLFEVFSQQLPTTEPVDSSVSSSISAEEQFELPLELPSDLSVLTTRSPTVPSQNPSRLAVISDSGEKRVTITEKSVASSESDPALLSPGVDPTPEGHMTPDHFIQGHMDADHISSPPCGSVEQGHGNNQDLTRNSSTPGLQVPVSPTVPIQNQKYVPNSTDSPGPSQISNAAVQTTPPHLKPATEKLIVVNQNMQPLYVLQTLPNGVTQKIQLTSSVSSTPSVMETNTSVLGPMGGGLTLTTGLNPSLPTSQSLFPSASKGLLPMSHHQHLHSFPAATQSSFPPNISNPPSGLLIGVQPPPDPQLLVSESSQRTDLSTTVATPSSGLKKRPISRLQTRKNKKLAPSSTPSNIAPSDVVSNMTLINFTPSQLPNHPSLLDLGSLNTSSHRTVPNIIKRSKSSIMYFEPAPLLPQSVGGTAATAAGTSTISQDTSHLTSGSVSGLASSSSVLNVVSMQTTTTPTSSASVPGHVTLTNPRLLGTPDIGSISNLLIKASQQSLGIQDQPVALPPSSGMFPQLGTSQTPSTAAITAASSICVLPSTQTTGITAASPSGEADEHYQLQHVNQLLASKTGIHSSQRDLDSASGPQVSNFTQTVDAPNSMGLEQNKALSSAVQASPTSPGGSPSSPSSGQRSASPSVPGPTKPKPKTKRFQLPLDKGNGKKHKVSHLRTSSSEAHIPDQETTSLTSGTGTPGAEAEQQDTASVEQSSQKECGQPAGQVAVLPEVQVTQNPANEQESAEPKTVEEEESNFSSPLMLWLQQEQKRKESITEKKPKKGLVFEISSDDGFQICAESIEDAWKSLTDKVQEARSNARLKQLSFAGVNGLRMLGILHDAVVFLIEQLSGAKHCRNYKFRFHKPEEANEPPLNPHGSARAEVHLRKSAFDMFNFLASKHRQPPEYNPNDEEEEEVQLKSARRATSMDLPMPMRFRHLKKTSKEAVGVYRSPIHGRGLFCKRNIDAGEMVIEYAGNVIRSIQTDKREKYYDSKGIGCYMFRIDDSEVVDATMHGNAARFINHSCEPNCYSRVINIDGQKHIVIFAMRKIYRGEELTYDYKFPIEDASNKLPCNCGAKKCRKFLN
The affinity purified MLL-CXXC domain, unlabeled HOX-A9 DNA strand, fluorescein (FLSN) labeled HOX-A9 DNA strand were kindly supplied by the laboratory of Dr. John Bushweller, University of Virginia. All reagents were stored in single use aliquots at -80C. Assay Reagents: Assay buffer: 50 mM TRIS-HCl pH 7.5, 50 mM NaCl, 1 mM DTT. Add 0.05% BSA prior to reaction setup. Assay Procedure: 1.Dispense 1 ul of a 7 uM MLL-CXXC solution prepared in assay buffer into column 1-48. 2.Transfer 23 nl of compounds and unlabeled HOX-A9 per well. 3.Incubate for 5 minutes at ambient. 4.Dispense 1ul of a 50 nM FLSN-HOX-A9 solution prepared in assay buffer into columns 1-48 5.Centrifuge for 30 seconds at 1000 RPM. 6.Incubate for 30 minutes at ambient. 7.Read using the Envision reader fluorescent polarization protocol.
(In general: qHTS replaces the single test concentration by a dilution series.)
Consider `COc1cc(/C=C2/C(=O)NN(c3ccc(F)cc3)C2=O)cc([N+](=O)[O-])c1O`, for which the Potency is 20 µM (active).
`Cc1ccc(NC(=O)CSc2cccc3cccnc23)c(C)c1`: the Potency result is “inactive”.
The result for `Cn1c(N2CCOCC2)c(C=O)c2ccccc21` reads “inactive”.
On to `Cc1nn(C)c(Cl)c1CN1CCC(Oc2ccc(C(=O)N3CCCC3)cc2)CC1`, for which the Potency entry was “inactive”.
The result for `COCCN1CCN(C(=O)c2cc(COc3ccc(F)cc3Cl)on2)CC1` reads “inactive”; that for `O=C(NCCCn1ccnc1)c1cc2c(s1)CCCC2`, “inactive”.
The result for `O=C(O)C(c1ccccc1)N1C(=O)/C(=C\c2ccc(-c3cccc(Cl)c3)o2)SC1=S` (stereo not given) reads “inactive”; that for `O=C(CNC(=O)[C@@H]1Cc2ccccc2CN1)NC1CCCCC1`, “inactive”; that for `COc1ccccc1OCC(=O)Nc1c2c(nn1-c1ccc(F)cc1)CS(=O)(=O)C2`, “inactive”.
`COC(=O)c1ccc(CNC(=O)C2CCC(=O)N(Cc3cccc(F)c3)C2)cc1` (stereo not given): the Potency result was “inactive”.
As for `CC(=O)Nc1cccc(Nc2nc(-c3cccs3)nc3ccccc23)c1`, the entry is “inactive”; as for `CCOC(=O)C1CCN(S(=O)(=O)c2ccc3c(c2)N(C)C(=O)CC(=O)N3C)CC1`, “inactive”; as for `CCCNC(=O)c1ccc(N2CCC3(CC2)CC(c2ccc(Cl)cc2)=NO3)c([N+](=O)[O-])c1`, “inactive”.
As for `CC(=O)c1nn(-c2cccc(C(F)(F)F)c2)c(=O)[nH]c1=O`, the Potency result was “inactive”.
The result for `Cc1cnc(C(=O)Oc2cccc(Cl)c2Cl)cn1` reads “inactive”.
As for `Cc1cccc(CN2CCC(n3nccc3NC(=O)c3ccccc3C)CC2)n1`, the entry is “inactive”; as for `NC(=O)C(=O)N/N=C/c1ccc([N+](=O)[O-])o1`, “inactive”.
The result for `CCN(CC(=O)Nc1ccc2c(c1)OCO2)S(=O)(=O)c1ccccc1` reads “inactive”.
`Cc1c(CNCCc2ccccc2)c(C(=O)O)c(C)n1-c1ccccc1`: the Potency entry was “inactive”.
As for `O=C(NCCN1CCOC1=O)C1CCC(=O)N(CCc2ccc(Cl)cc2)C1` (stereo not given), the entry is “inactive”; as for `COc1ccc(C)cc1Nc1nc(C)nc2c1oc1ccccc12`, “inactive”; as for `Cc1cccc(-n2ncc(Cl)c(Cl)c2=O)c1`, “inactive”.
As for `Cc1cccc(C)c1-n1c(C)cc(/C=C2\C(=O)NN(c3ccccc3)C2=O)c1C`, the entry is “inactive”; as for `COc1ccc(CCNS(=O)(=O)c2cn(C)nc2C)cc1`, “inactive”.
The result for `CC(C(=O)Nc1ccc(O)c(C(=O)O)c1)N1C(=O)/C(=C/c2cccs2)SC1=S` (stereo not given) reads “inactive”.
On to `NC(=O)C1CCN(C(=O)/C(=C/c2ccco2)NC(=O)c2ccccc2)CC1`, for which the Potency result was “inactive”.
As for `COc1ccc(S(=O)(=O)/N=C2\C=C(NS(=O)(=O)c3ccccc3)C(=O)c3ccccc32)cc1`, the figure is 25.1 µM (active); as for `Cc1ccc(CNC(=O)C(=O)c2cn(CC(=O)N3CCCC3)c3ccccc23)cc1`, “inactive”.
For `Cc1cccn2c(=O)c3cc(C(=O)NCCN4CCOCC4)c(=N)n(Cc4cccnc4)c3nc12`, the Potency entry is “inactive”.
As for `C[C@H](NC(=O)C1CCN(S(=O)(=O)c2ccccc2)CC1)C(=O)NCc1ccccc1`, the entry is “inactive”.
As for `COCCCN1C(=O)C(=O)/C(=C(/O)c2ccc(S(=O)(=O)N3CCOCC3)cc2)C1c1ccc(F)cc1` (stereo not given), the entry is “inactive”; as for `O=C(NC1CCN(S(=O)(=O)c2ccc(F)cc2)CC1)c1ccccc1`, “inactive”.
The result for `O=C(Nc1cccc(C(F)(F)F)c1)c1cc(Br)cc(Br)c1O` reads “inactive”; that for `Cc1cccc(S(=O)(=O)N2CN(CC3CCCO3)c3nc4ccccc4nc32)c1` (stereo not given), “inactive”; that for `CCCCc1nc2cc(C(=O)NCCc3cnn(C)c3)ccc2o1`, “inactive”.
As to `O=C(NCc1ccncc1)C1CCN(C(=O)c2cccc(Cl)c2)CC1`, the Potency result is “inactive”.
As to `CCOc1ccc2nc(N(CCCN(C)C)C(=O)c3ccc(C(=O)c4ccccc4)cc3)sc2c1`, the Potency entry was “inactive”.
The result for `C#CCOc1ccc(/C=C2/C(=O)NN(c3ccccc3)C2=O)cc1OC` reads “inactive”; that for `Cc1ccc(/C=C2/SC(=S)N(CCC(=O)NCCCN3CCOCC3)C2=O)cc1`, “inactive”.
`Cc1cc(C)nc(N/N=C/c2c(CO)cnc(C)c2O)n1`: the Potency result is “inactive”.
As for `Cc1cc(=O)oc2c3c(cc(OCC(=O)N[C@H](C(=O)O)c4ccccc4)c12)OC(C)(C)CC3`, the entry is “inactive”.
For the molecule `CC(=O)Nc1ccc(C(=O)N(C2=NC(C)CS2)c2ccc(Cl)cc2)cc1` (stereo not given), the Potency entry is “inactive”.
With `Cc1ccc(C(=O)N2CC(=O)Nc3ccc(F)cc3C2c2ccc(F)cc2)cc1` (stereo not given), the Potency result was “inactive”.
The result for `COc1ccc2nc(C)cc(Nc3cccc(C(=O)O)c3)c2c1` reads “inactive”.
As for `CCOC(=O)/C(N=Nc1cc(C(=O)O)cc(C(=O)O)c1)=C(\O)CCl`, the figure is 25.1 µM (active); as for `COc1ccc(CNc2cc(C)cc(C)c2)cc1OC`, “inactive”; as for `Cc1cn([C@H]2CC(F)[C@@H](CO)O2)c(=O)[nH]c1=O` (stereo not given in full), “inactive”.
As for `O=c1c2cc([N+](=O)[O-])ccc2nc2n1CCC2`, the entry is “inactive”; as for `O=C(NCCCn1ccnc1)c1cc(Br)c(Br)s1`, “inactive”.
On to `CC(=O)c1c(C)n(-c2ccc(C)cc2)c2ccc(O)cc12`, for which the Potency result was “inactive”.
The result for `COC(=O)c1ccccc1NC(=O)C1(S(=O)(=O)c2ccc(Cl)cc2)CC1` reads “inactive”; that for `O=C1CCC(C(=O)N2CCN(c3ccccc3Cl)CC2)CN1CC1CCCCC1` (stereo not given), “inactive”; that for `COc1ccc(C)cc1N(C(=O)Cn1nnc(-c2ccc(C)o2)n1)C(C(=O)NC1CCCC1)c1ccncc1` (stereo not given), “inactive”.
The result for `CCOC(=O)Cn1c(O)c(N=NC(=O)CNC(=O)Cc2ccccc2)c2ccccc21` reads “inactive”; that for `COc1ccc(N(CC(=O)Nc2ccc(F)c(F)c2)S(=O)(=O)c2c(C)[nH]c(=O)[nH]c2=O)cc1`, “inactive”.
The result for `COc1cc(CN2CCCC(C(=O)c3ccc(SC)cc3)C2)cc(Cl)c1O` (stereo not given) reads “inactive”.
Turning to `O=C(NCc1ccncc1)C(=O)NCC1OCCN1S(=O)(=O)c1ccc(Br)cc1` (stereo not given), the Potency entry was “inactive”.
Regarding `Cc1ccc(S(=O)(=O)N/N=C(\c2ccccc2)C2CC2)cc1`, the Potency result was “inactive”.
The result for `COc1cc(/C=C2/C(=O)NN(c3cccc(Cl)c3)C2=O)cc(Br)c1O` reads “inactive”; that for `CCN1C(=S)N[C@@H](CCc2ccccc2)[C@H](C(=O)OC)[C@H]1C`, “inactive”; that for `CCCNC(=O)c1cnc(-c2ccccc2)nc1-c1ccccc1`, “inactive”.
The result for `CCN1C(=NCC(C)C)N[C@@H](CCc2ccccc2)[C@H](C(=O)NCC(C)C)[C@H]1C` reads “inactive”; that for `NNC(=O)CSc1nnc(-c2ccccc2)n1-c1ccccc1`, “inactive”; that for `Cc1ccc(S(=O)(=O)c2nc(-c3cccs3)oc2NCc2cccnc2)cc1`, “inactive”.
As for `O=S(=O)(c1ccc(Br)c2ccccc12)N1CCOCC1`, the entry is “inactive”.
